# In PubChem BioAssay AID2283364 (EPA ToxCast):
# Inconclusive results are not listed. The source made the active and inactive calls. The calls were made as follows: active = hit-call score of the fitted dose curve at least 0.9, where 1 is the maximum; inconclusive = response in the unintended direction; inactive = score below 0.9.
# Biological target: human FK-506 Binding Protein (FKBP12), FKBP1A (gene 2280) (UniProt P62942)
# Assay: NVS_OR_hFKBP12: NovaScreen (NVS) Nuclear Receptor Binding Assay for human FK-506 Binding Protein (FKBP12)
# Procedure: NVS_OR_hFKBP12 is a biochemical, single-readout assay that uses extracted gene-proteins from E. coli in a cell-free assay. Measurements were taken 0.75 hour after chemical dosing in a 48-well plate.NVS_OR_hFKBP12 is one of one assay component(s) measured or calculated from the NVS_OR_hFKBP12 assay. It is designed to make measurements of radioligand binding, a form of binding reporter, as detected with scintillation counting signals by Filter-based radiodetection technology.Data from the assay component NVS_OR_hFKBP12 was analyzed into 1 assay endpoint. This assay endpoint, NVS_OR_hFKBP12, was analyzed in the positive analysis fitting direction relative to DMSO as the negative control and baseline of activity. Using a type of binding reporter, loss-of-signal activity can be used to understand changes in the binding as they relate to the gene FKBP1A. Furthermore, this assay endpoint can be referred to as a primary readout, because the performed assay has only produced 1 assay endpoint. To generalize the intended target to other relatable targets, this assay endpoint is annotated to the misc protein intended target family, where the subfamily is chaperone.
# Binding assays used specific radioligands (tritiated, iodinated) with non-radioactive competitive displacement ligands in agonist or antagonist protocols (as indicated) and various reference compounds and inhibitors to titrate specific binding to receptors and transporters. Most enzyme assays (CYPs, kinases, phosphatases, proteases, HDACs) used recombinant protein and specific substrates (fluorescence mostly, some colorimetric and radioactive) and inhibitors, followed by a biochemical separation of substrate and product. All assays for the biochemical HTS were initially run in duplicate at a single concentration (10 uM for CYP450 assays and 25 uM for all others). Assay-chemical combinations meeting a pre-defined threshold (e.g., 30% inhibition and other criteria defined below) were then run in singleton concentration-response format with maximum concentration of 20 uM for CYPs and 50 uM for all others. Each assay was run with positive and negative controls, and concurrent controls on every plate. The follow-up (secondary) screen tested active chemical-pairs in concentration series, as well as a few additional assays not tested in the primary screen, some selected negative inactives, and several cases re-run in the concentration series for confirmatory purposes.
# Sequence of human FK-506 Binding Protein (FKBP12), FKBP1A (gene 2280) (P62942 whole entry, looked up): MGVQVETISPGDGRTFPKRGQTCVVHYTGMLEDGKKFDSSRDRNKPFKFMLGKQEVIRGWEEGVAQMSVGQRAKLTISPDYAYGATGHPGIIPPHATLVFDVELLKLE
row,Structure (SMILES),outcome
1,c1ccc(-c2ccccc2)cc1,inactive
2,Cc1cc(C)nc(NC(=O)NS(=O)(=O)c2ccccc2C(=O)OC2COC2)n1,inactive
3,O=C(O)c1nc(Cl)ccc1Cl,inactive
4,Cc1ccn2nc(S(=O)(=O)Nc3c(F)cccc3F)nc2n1,inactive
5,CO/N=C(/C1=NOCCO1)c1ccccc1Oc1ncnc(Oc2ccccc2Cl)c1F,inactive
6,CC[C@H](C)[C@H]1O[C@]2(C=C[C@@H]1C)C[C@@H]1C[C@@H](C/C=C(\C)[C@@H](O[C@H]3C[C@H](OC)[C@@H](O[C@H]4C[C@H](OC)[C@@H](O)[C@H](C)O4)[C@H](C)O3)[C@@H](C)/C=C/C=C3\CO[C@@H]4[C@H](O)C(C)=C[C@@H](C(=O)O1)[C@]34O)O2 (tested in a mixture with another compound),inactive
7,CNC(=O)Oc1ccccc1OC(C)C,inactive
8,COP(=S)(OC)SCn1nnc2ccccc2c1=O,inactive
9,COC(=O)C=C(C)OP(=O)(OC)OC,inactive
